Hits are enriched below; roughly 4.8% of the tested compounds scored in any of these assays.
SMARCA2 act: SMARCA2 (BRM) function activators, primary screen, cell-based, luminescence, high throughput; AID 652017, 2013; 1% of 370,000 active; MG213 cells, MMTV-luciferase reporter, dexamethasone, overnight; activation, % at 9.1 µM; in the data active means activation above about 7.8%
hgDAF12 agonist: H. glycines DAF-12 receptor agonists, primary screen, cell-based, luminescence, HEK293, GAL4 fusion, UAS-luciferase; HEK293 GAL4-hgDAF12 UAS-luciferase reporter, agonist luminescence; normalized to butyrate control; Nuclear hormone receptor DAF-12 (Heterodera glycines), GAL4 fusion; 1.8% of 370,000 active; activation, % at 6.8 µM;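 active means activation above a cutoff set at the mean of all screened compounds plus 3 SD, cut at about 10% in these data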
DAX1 inh-1: DAX1 (NR0B1) inhibitors, primary screen, cell-based, HEK293, Gal4-DAX1, luciferase luminescence; 0.99% of 340,000 active; inhibition, % at 6.75 µM; Nuclear receptor subfamily 0 group B member 1 (Homo sapiens), P51843; AID 504766, 2011; HEK293 Gal4-DAX1 luciferase reporter;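 active means inhibition above the mean over all tested compounds plus 3 SD, cut at about 4.2% in these data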;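 further: inhibition shows as a rise in luminescence from relieved DAX1 repression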
ssDAF12 agonist: S. stercoralis DAF-12 nuclear receptor activators, primary screen, cell-based, luminescence, HEK293, GRIP1 co-expression, lit1-tk-luc. Nuclear hormone receptor DAF-12 (Strongyloides stercoralis). 1% of 370,000 active. activation, % at 6.8 µM. AID 652126, 2013. HEK293 ssDAF-12/GRIP1 lit1-tk-luc reporter; % of 3 µM dafachronic acid response;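 active means activation above the mean over all tested compounds plus 3 SD, cut at about 0.9% in these data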
DAX1 inh-2: DAX1 (NR0B1) inhibitors on StAR promoter, primary screen, cell-based, luminescence, SF-1 (NR5A1), full-length DAX-1. HEK293T StAR-luciferase reporter, SF-1/DAX-1 repression relief. inhibition, % at 6.8 µM. 1.1% of 370,000 active;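 active means inhibition above the mean over all tested compounds plus 3 SD, cut at about 3.6% in these data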;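 further: higher inhibition means more luminescence from relief of DAX-1 repression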
hcDAF-12 act: H. contortus DAF-12 nuclear receptor activators, primary screen, cell-based, luminescence, HEK293, lit1-tk-luc reporter. HEK293 hcDAF-12 lit1-tk-luc reporter; 0% DMSO, 100% Δ7-dafachronic acid. 1.4% of 370,000 active. activation, % at 6.8 µM;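 active means activation above the mean of all tested compounds plus 3 SD, cut at about 5.5% in these data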
DAX1 conf: DAX1 (NR0B1) inhibitors relieving SF-1 repression, confirmation, cell-based, luminescence, HEK293T, full-length DAX-1, SF-1 activated StAR promoter. shares compounds with DAX1 inh-2. AID 652134, 2013. inhibition, % at 6.8 µM. 87% of 2,400 active. HEK293T StAR-promoter luciferase reporter, SF-1/DAX-1 repression;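 active means inhibition above the average of every tested compound plus 3 SD, cut at about 3.8% in these data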
SF1 mutant ctr: StAR reporter signal changes without DAX1, counter-screen for DAX1 inhibitor project, cell-based, luminescence, AF-2 mutant SF-1, transactivation; 78% of 2,400 active; HEK293 StAR-luciferase, SF-1 AF2 mutant; shares compounds with DAX1 inh-2; inhibition, % at 6.8 µM;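 active means inhibition above the mean of all tested compounds plus 3 SD, cut at about 3% in these data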
SMARCA2 act conf: SMARCA2 (BRM) function activators, confirmation, cell-based, luminescence, triplicate | shares compounds with SMARCA2 act | MG213 cells, MMTV-luciferase with dexamethasone, overnight; MG213 cells expressing E1A, Rb sequestered; DMSO wells 0%, reference activator 100% | activation, % at 9.1 µM | 30% of 3,500 active;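 active means activation above its plate's cutoff, the mean activation of tested wells plus 3 SD, cut at about 7.9% in these data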
GAL4-VP16 Luc: GAL4-VP16 luciferase reporter activation, counter-screen for SMARCA2 (BRM) activator project, cell-based, pG5luc, luminescence, high throughput | activation, % at 9.1 µM | shares compounds with SMARCA2 act | HEK293 GAL4-VP16 pG5luc reporter; scaled: DMSO wells 0%, SAHA wells 100% | 41% of 3,500 active;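 active means activation above the solvent-only control well mean plus 3 SD, averaged across control plates, cut at about 5.2% in these data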
LXRb hcDAF ctr: LXR agonists, Gal4 luciferase reporter, confirmation, counter-screen for hcDAF-12 agonist project, cell-based, luminescence, HEK293, H. contortus campaign; shares compounds with hcDAF-12 act; HEK293 Gal4-LXR tk-luc reporter, 24 h; normalized: DMSO 0%, positive control 100%; activation, % at 6.8 µM; 3,400 tested, under 10 active; AID 743027, 2013;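 active means mean percent activation of the reporter above a cutoff set as the average over tested compounds plus their standard deviation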
Target sequence (P55055 whole entry, looked up, the tested form may be a part): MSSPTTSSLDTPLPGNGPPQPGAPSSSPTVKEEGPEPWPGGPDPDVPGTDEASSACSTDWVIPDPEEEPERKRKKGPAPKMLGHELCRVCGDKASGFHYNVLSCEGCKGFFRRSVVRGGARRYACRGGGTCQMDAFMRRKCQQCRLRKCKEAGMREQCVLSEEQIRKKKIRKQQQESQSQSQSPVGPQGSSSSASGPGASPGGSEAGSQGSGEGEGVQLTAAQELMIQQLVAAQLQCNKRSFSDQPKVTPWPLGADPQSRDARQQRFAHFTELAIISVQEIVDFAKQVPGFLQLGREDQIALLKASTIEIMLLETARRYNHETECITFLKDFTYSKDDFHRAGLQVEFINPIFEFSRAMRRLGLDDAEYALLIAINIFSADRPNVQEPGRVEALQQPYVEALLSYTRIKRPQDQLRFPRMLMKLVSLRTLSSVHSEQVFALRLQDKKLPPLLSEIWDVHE
hcDAF12 conf: H. contortus DAF-12 receptor agonists, confirmation, cell-based, luminescence, HEK293, lit1-tk-luc, triplicate; shares compounds with hcDAF-12 act; HEK293 hcDAF-12 lit1-tk-luc reporter; % of Δ7-dafachronic acid response; activation, % at 6.8 µM; 61% of 3,400 active; AID 743032, 2013;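 active means mean activation across triplicate tests above the threshold derived from the earlier primary screen, cut at about 5.5% in these data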
A number is an active result; 0 = inactive; - = no result given.

SMILES	SMARCA2 act	hgDAF12 agonist	DAX1 inh-1	ssDAF12 agonist	DAX1 inh-2	hcDAF-12 act	DAX1 conf	SF1 mutant ctr	LXRb hcDAF ctr	hcDAF12 conf	others
Cc1ccc(/C=N/Nc2cccc(C(=O)O)c2)s1	0	26.6	0	2.5	8.3	11.8	17.0	8.5	0	13.8
Cc1ccc2oc(C(=O)NCCC3CCCCO3)c(C)c2c1 (configuration not stated)	0	12.8	0	0	10.2	8.5	7.5	4.2	0	14.2
COc1ccc(CN2C3=NC(c4ccccc4)CC(=O)N3/C(=C\c3ccccc3)C2c2ccccc2)c(OC)c1 (configuration not stated)	-	0	-	0	-	0	-	-	-	-
Cc1cccc(-c2nnc(-c3cccc4ccccc34)o2)c1	0	11.1	6.4	1.2	5.4	7.0	10.0	8.5	0	8.7
CN(C)C(=O)C1(c2ccccc2)CCN(S(=O)(=O)c2ccccc2)CC1	0	0	0	0	0	0	-	-	-	-
O[C@H](COc1ccc(OC(F)(F)F)cc1)CN1CCC(C(O)(c2ccccc2)c2ccccc2)CC1	0	0	-	0	0	0	-	-	-	-
Cc1ccc(SCc2cn3c(C)csc3n2)cc1	10.3	11.9	0	0	5.2	8.0	17.1	7.0	0	7.8	SMARCA2 act conf=0;GAL4-VP16 Luc=8.8
COc1ccc(N=CC2=C(O)c3ccccc3C2=O)cc1	0	11	0	1.1	6.0	13	0	0	0	6.1
Cc1cc(C)nc(Nc2nc(-c3ccccc3)cs2)n1	0	18.4	0	5.0	4.5	22.1	19.6	8.4	0	36.9
Nc1[nH]n(-c2ccccc2)c(=O)c1N=Nc1ccc2c(c1)OCCO2	0	15	0	2.1	5.0	9.4	13	6.0	0	12
c1ccc(-c2csc(Nc3ncccn3)n2)cc1	0	0	0	0	0	0	-	-	-	-
CCc1ccc(-c2cc(C(=O)Nn3cnnc3)c3ccccc3n2)cc1	0	0	0	0	6.0	11	11	4.2	0	11
OC(c1ccccc1)(c1ccccc1)C1CCN(CCCNc2ccccc2Br)CC1	0	0	-	0	0	0	-	-	-	-
O=C(Nc1cccc(NC(=O)c2ccccc2Cl)c1)c1ccc([N+](=O)[O-])o1	0	0	0	0	0	0	-	-	-	-
CCC1CSC(=Nc2ccc(C)cc2)N1C(=O)CN1C(=O)NC2(CCCC2)C1=O (configuration not stated)	9.7	12.7	0	0	10.4	8.4	9.1	0	0	6.3	SMARCA2 act conf=11.2;GAL4-VP16 Luc=8.2
COc1ccc(Cl)c(-c2cc(C(=O)NC(C)C)[nH]n2)c1	0	0	-	0	0	0	-	-	-	-
CCOc1ccc(OCc2cccc(C(=O)N3CCOCC3)c2)cc1	12	0	0	1.4	5.8	0	11	7.7	-	-	SMARCA2 act conf=0;GAL4-VP16 Luc=9.7
Cc1nc2ccccc2cc1C(=O)N/N=C/c1cccc([N+](=O)[O-])c1	0	0	0	0	0	0	-	-	-	-
CC(C)C[C@H]1CNC(=S)N1CC1CCCN1C[C@H](Cc1ccc(O)cc1)N1C[C@H](Cc2ccccc2)N(CC2CCCCC2)C1=S (some centres not stated)	0	0	0	0	0	0	-	-	-	-
CC1CCN(C(=O)c2cc3c(ccc4ccccc43)o2)CC1	0	12.0	0	0	19.0	9.1	10.3	4.3	0	6.5
Cc1ccc(NC(=O)C2CC(=O)N(C(C)C)C2)cc1C (configuration not stated)	0	0	0	0	0	0	-	-	-	-
CCC(CC)c1nnc(NC(=O)c2ccc3ccccc3n2)s1	0	0	0	2.1	4.6	11	10	6.8	0	11
COC(=O)[C@]12C[C@H](CC(=O)NCc3ccc(C)o3)C(=O)N(Cc3ccco3)C1=C[C@H](C1CCCC1)O[C@@H]2C	0	0	-	0	0	0	-	-	-	-
CC(C)(C)c1ccc(C(=O)Nc2cnccn2)cc1	0	0	0	0	5.3	6.7	14.1	7.3	0	0
O=C(O)Cn1c(O)c(C2=c3ccccc3=NC2=O)sc1=O	0	0	0	0	0	0	-	-	-	-
N/C(=N\C(=S)Nc1ccc2c(c1)OCO2)c1ccccc1	0	21	-	1.7	21	6.8	14	8.8	0	10
COc1ccc(C(=O)/C=C2\Sc3ccccc3N2C)cc1	0	28.4	-	5.9	5.7	18.9	16.1	9.8	0	18.3
NS(=O)(=O)c1cccc(NC(=O)CCSc2ccccc2Cl)c1	0	0	0	0	0	0	-	-	-	-
NNc1nc2ccc(Cl)cc2s1	0	0	0	0	0	0	-	-	-	-

Compound activity: PubChem BioAssay, The Scripps Research Institute Molecular Screening Center
